The first experiment has as its target STARD3. Put plainly: pooled miR-30 sensor sort-seq; sequence = guide strand. Particulars: shRNA.
Take TTAAGAATCCAGACAAAGGTGC: the sensor-assay potency score (higher = more potent) was -0.169.
On the same count and under the same terms, the same measure for TTATTCTTCTCAAACTTCCAGT: -0.167.
Still for that read-out and setting: the same measure for TGTCTTGTTCCACAGCACCATC: -1.77; for TTCCACTCGCTGCAGGATCTGG: -1.17.

A further experiment addresses STAT5B. The description is as above. Particulars: shRNA.
TTGACTTGAAAAACCAGCTCAT registered a sensor-assay potency score (higher = more potent) of 0.235.
Still for that read-out and setting: the same measure for TTTAACACTTCCATCACACCGT: 0.122.
The same measure, in the same setting: the same measure for TAACACTTCCATCACACCGTCA: -0.288.
The same measure, in the same setting: for TTGTTCAAGATCTCGCCACTGT the value was 0.132; for TAACTCATTCTCTGTGTCCTGC, 0.72.
Regarding TTAGCAGTAGCAGACTCGCAGG, the sensor-assay potency score (higher = more potent) was -0.797.
Same read-out and setting: for TTGGCTTCTCGGACCAACCTCT the value was -0.339; for TATACTTCATCTTTTGGCCGAT, -0.0426; for TTCTCAATGATGAACGTGCTGG, -0.64.
TTAACACTTCCATCACACCGTC registered a sensor-assay potency score (higher = more potent) of -0.414.
The same measure, in the same setting: for TTCTGAGTCACTGAATCTCAGG the value was -1.25; for TTTAGCAGTAGCAGACTCGCAG, 0.175.
Further: reference of the scale not given here.
